Results from publication doi:10.1101/2024.03.05.583629.

What follows are sequences tested against pT7_6His-AlfaTag-HOXD13 (human, UniProt P35453 263-343) (assay: PADIT-seq). Details: dsDNA, one strand shown.
Chain of pT7_6His-AlfaTag-HOXD13 (P35453 263-343): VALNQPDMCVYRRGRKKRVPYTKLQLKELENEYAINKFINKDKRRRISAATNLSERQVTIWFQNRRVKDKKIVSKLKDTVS

Sequence | binding signal
CTCGAGGATATCAAGATCTGGCCTCGGCCCTATAAAAGGAACCTCTAGCTAGCCGACTCACTATAGGGATAATCGCCCTGAGCAAAGACC | 2.89 ± 0.0925 log2FC
CTCGAGGATATCAAGATCTGGCCTCGGCTTTTTATAAGGAACCTCTAGCTAGCCGACTCACTATAGGGATAATCGCCCTGAGCAAAGACC | 3.23 ± 0.0851 log2FC
CTCGAGGATATCAAGATCTGGCCTCGGCCTTTTAATCGGAACCTCTAGCTAGCCGACTCACTATAGGGATAATCGCCCTGAGCAAAGACC | 1.35 ± 0.0812 log2FC
CTCGAGGATATCAAGATCTGGCCTCGGCCTTTTACAAGGAACCTCTAGCTAGCCGACTCACTATAGGGATAATCGCCCTGAGCAAAGACC | 3.37 ± 0.074 log2FC
CTCGAGGATATCAAGATCTGGCCTCGGCCGCCCAACAGGAACCTCTAGCTAGCCGACTCACTATAGGGATAATCGCCCTGAGCAAAGACC | -0.724 ± 0.117 log2FC
CTCGAGGATATCAAGATCTGGCCTCGGCCTTTTATGGGGAACCTCTAGCTAGCCGACTCACTATAGGGATAATCGCCCTGAGCAAAGACC | 3.37 ± 0.0902 log2FC
CTCGAGGATATCAAGATCTGGCCTCGGCGCCATAAAAGGAACCTCTAGCTAGCCGACTCACTATAGGGATAATCGCCCTGAGCAAAGACC | 2.57 ± 0.0659 log2FC
CTCGAGGATATCAAGATCTGGCCTCGGCATTTTATTAGGAACCTCTAGCTAGCCGACTCACTATAGGGATAATCGCCCTGAGCAAAGACC | 3.28 ± 0.0692 log2FC
CTCGAGGATATCAAGATCTGGCCTCGGCGCGCCGGCGGGAACCTCTAGCTAGCCGACTCACTATAGGGATAATCGCCCTGAGCAAAGACC | -1.04 ± 0.18 log2FC
CTCGAGGATATCAAGATCTGGCCTCGGCCGCCCAGCGGGAACCTCTAGCTAGCCGACTCACTATAGGGATAATCGCCCTGAGCAAAGACC | -0.602 ± 0.194 log2FC
CTCGAGGATATCAAGATCTGGCCTCGGCTCCATAAAAGGAACCTCTAGCTAGCCGACTCACTATAGGGATAATCGCCCTGAGCAAAGACC | 2.64 ± 0.0916 log2FC
CTCGAGGATATCAAGATCTGGCCTCGGCTTACTAAAAGGAACCTCTAGCTAGCCGACTCACTATAGGGATAATCGCCCTGAGCAAAGACC | 0.214 ± 0.111 log2FC
CTCGAGGATATCAAGATCTGGCCTCGGCGACGTAAAAGGAACCTCTAGCTAGCCGACTCACTATAGGGATAATCGCCCTGAGCAAAGACC | 0.404 ± 0.076 log2FC
